D1 ag: Allosteric Agonists of the Human D1 Dopamine Receptor: qHTS | HEK293 T-REx D1 cells, calcium flux, agonist mode | activation, % at 2 µM | actives 1% (n = 360,000) | AID 504660, 2011; in the data active means activation above about 30%; further: 0% is about no effect
Target sequence (P21728 whole entry, looked up): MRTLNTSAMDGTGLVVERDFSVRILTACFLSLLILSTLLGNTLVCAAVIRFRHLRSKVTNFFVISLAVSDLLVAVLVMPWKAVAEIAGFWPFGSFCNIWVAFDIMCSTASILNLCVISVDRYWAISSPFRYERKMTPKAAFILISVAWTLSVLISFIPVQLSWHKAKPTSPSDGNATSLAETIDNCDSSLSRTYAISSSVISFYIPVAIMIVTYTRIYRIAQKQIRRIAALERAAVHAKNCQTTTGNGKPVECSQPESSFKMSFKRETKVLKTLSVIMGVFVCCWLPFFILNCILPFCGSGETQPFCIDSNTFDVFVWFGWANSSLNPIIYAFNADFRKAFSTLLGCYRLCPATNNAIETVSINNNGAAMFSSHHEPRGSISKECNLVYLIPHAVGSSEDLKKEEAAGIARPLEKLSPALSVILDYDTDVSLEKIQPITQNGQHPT
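Tetracycline-induced HEK293 TREx D1 cells, force-coupled to calcium signalling, were dye-loaded with a no-wash calcium kit. Compound was pin-added after a 10 s baseline. Fluorescence was read kinetically at 1 cycle/s for 180 s, with calcium rises flagged as agonism.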
DRD3 agonist: qHTS of D3 Dopamine Receptor Agonist: qHTS; D(3) dopamine receptor (Homo sapiens), P35462; actives 0.58% (n = 410,000); max activation, %; D3R DiscoveRx beta-arrestin cells, luminescence, 90 min; in the data active means max activation above about 30%; further: 0% is about no effect
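Cells at 1500/well, incubated overnight, then treated with pinned compounds (dopamine as control) for 90 min at 37 degrees C. DiscoveRx reagent added for 30 - 60 minutes at room temperature; luminescence read.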
D3 antag: qHTS of D3 Dopamine Receptor Antagonist: qHTS; D(3) dopamine receptor (Homo sapiens), P35462; D3R cells, DiscoveRx beta-arrestin luminescence, antagonist mode; stronger effect = lower value; max response, negative = inhibition, %; actives 2.5% (n = 360,000); AID 652054, 2013; in the data active means max response below about -50%; further: on the % scale 0 is the no-effect control and ±100 the full control effect
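Cells expressing the human receptor were seeded at 1500 cells/well, incubated overnight at 37 degrees C in 5% CO2, then exposed to library compounds with dopamine controls for 90 minutes at 37 degrees C before luminescent detection.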
D1 antag: Antagonist of Human D 1 Dopamine Receptor: qHTS. actives 3.2% (n = 360,000). D(1A) dopamine receptor (Homo sapiens), P21728. HEK293 TREx D1 cells, calcium flux, dopamine EC80; stronger effect = lower value. activity change, negative = inhibition, % at 10 µM. AID 504652, 2011; in the data active means activity change below about -30%; further: on the % scale 0 is the no-effect control and ±100 the full control effect
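Cells carrying a force-coupled, tetracycline-inducible human D1 receptor report calcium flux. Each well gets a 10 s baseline, compound with 180 s monitoring, then an EC80 dopamine stimulus with a second 180 s kinetic read.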
D1 PAM: Potentiators of Human D1 Dopamine Receptor: qHTS; D(1A) dopamine receptor (Homo sapiens), P21728; actives 0.036% (n = 360,000); potentiation, % at 10 µM; HEK293 TREx D1 cells, calcium flux, dopamine EC20 potentiation; AID 504651, 2011; in the data active means potentiation above about 30%; further: 0% is about no effect
Numbers without * were called inactive; / = not tested or not shown; ! = not active in a repeat. Rows were chosen to be rich in hits. Some 6.1% of all compounds tested hit in one or more screens of this group.

SMILES	D1 ag	DRD3 agonist	D3 antag	D1 antag	D1 PAM
Cn1c(=O)c2c(-c3ccccc3Br)n(C(C)(C)C)cc2n(C)c1=O	1.5	7.5	/	-28.4	-0.7
CCC1CCCCN1C(=O)Cn1c(=O)n(CCCCCC(=O)NCc2ccccc2Cl)c(=O)c2sccc21 (stereo unspecified)	2.0	-5.7	/	-11.3	0.2
COc1ccc(OC)c(CNC(=O)Cn2nc(C)c3nn(-c4ccc(Cl)cc4)c(C)c3c2=O)c1	0.8	-1.5	/	-12.7	1.1
COCCCn1c(N)c(-c2nc3ccccc3n2C)c2nc3ccccc3nc21	76.5*	13.7	-87.9*	-3.7	-2.4
COc1cc(CN2CCN(c3cccc(Cl)c3)CC2)cc(OC)c1OC	1.0	-18.4	-71.4*	2.2	-6.0
O=C(c1cc2ccccc2o1)N(Cc1nnc(-c2ccccc2Cl)o1)C1CC1	4.5	3.2	23.3	3.2	-1.1
CN(Cc1ccccc1)CC(O)COc1ccc(CNCCOc2cccnc2)cc1 (stereo unspecified)	3.6	61.2*	-9.9	-9.6	3.1
C=CC[C@@H]1/C=C(\C)C[C@H](C)C[C@H](OC)[C@H]2O[C@@](O)(C(=O)C(=O)N3CCCC[C@H]3C(=O)O[C@H](/C(C)=C/[C@@H]3CC[C@@H](O)[C@H](OC)C3)[C@H](C)[C@@H](O)CC1=O)[C@H](C)C[C@@H]2OC	/	-23.7	/	/	/
COc1ccc(C(c2nnnn2-c2ccc3c(c2)OCCO3)N2CCN(C/C=C/c3ccccc3)CC2)cc1 (stereo unspecified)	/	-17.8	-75.7*	/	/
COc1ccc(CCNC(=O)COc2ccc(N(C)S(=O)(=O)c3ccc(C)cc3)cc2)cc1	16.0	1.4	-2.6	-31.0*	2.2
CCc1c(C)sc(NC(=O)c2cc(-c3ccc(OC)cc3)on2)c1C#N	2.0	-3.1	/	-6.3	-0.8
O=C(Nc1ccc(Cl)c(Cl)c1)c1cc(S(=O)(=O)N2CCN(c3cccc(Cl)c3)CC2)ccc1F	3.6	-4.3	/	17.3	0.1
COCCNC(=O)c1cc2sccc2n1C	0.7	-2.0	-21.9	-7.8	-6.5
Cc1ccc(CNC(=O)CCCN2C(=O)CCn3nc(-c4cn(C)c5ccccc45)cc32)cc1	2.4	1.6	/	-16.3	2.0
NCCC(=O)N1c2ccccc2Sc2ccc(Cl)cc21	59.1*	-6.5	-9.8	1.6	-1.9
CCN(CCCNC(=O)c1nn(-c2ccc(OC)c(Cl)c2)c(=O)c2c1c1ccccc1n2C)c1ccccc1	-0.8	-18.1	/	-5.0	3.5
CCOC(=O)c1c(C)oc2ncnc(N3CCN(c4cccc(Cl)c4)CC3)c12	1.8	2.3	/	-7.2	-2.5
CC(=O)N1CCN(c2ccc(NC(=O)c3ccc4c(c3)OCCO4)cc2)CC1	0.4	-6.5	-7.7	-27.1	-0.4
COC(=O)c1ccc(NC(=O)CSc2nc(=O)[nH]c3c2CCCC3)cc1	-2.1	3.7	/	/	10.2
Cc1ccc(C(=O)c2sc(Nc3ccccc3F)c(S(=O)(=O)c3ccccc3)c2N)c(C)c1	17.7	-19.9	/	-5.6	-2.5
Cc1ccc(C2c3[nH]c4ccccc4c3C[C@H]3C(=O)N(c4ccccc4C(=O)NCCCN4CCOCC4)C(=O)N23)cc1 (stereo partly specified)	3.1	-3.9	0.0	-2.5	1.9
CN(Cc1ccccc1)c1ccc(-c2nc(-c3ccccn3)no2)cc1[N+](=O)[O-]	3.2	34.1*	/	0.3	0.1
COc1cc2c(cc1NC(=O)CSc1nc3ccccc3[nH]1)oc1ccccc12	5.8	-7.7	-74.7*	2.8	-20.9
COc1cc(F)ccc1CN1CCC(C(=O)Nc2ccc(Oc3ccccc3)nc2)CC1	47.2*	-13.3	-11.0	-7.0	-2.7
COc1ccc(C2(CCN=Cc3ccc(N(C)C)cc3)CCOC(C)(C)C2)cc1 (stereo unspecified)	2.0	-1.3	4.2	-78.5*	-1.9
SMILES	D1 ag	DRD3 agonist	D3 antag	D1 antag	D1 PAM
O=C(c1cc2ccccc2oc1=O)N1CCN(c2ccc(Cl)cc2)CC1	3.1	16.7	/	-21.0	-6.2
COCCNC(=O)CN(CCc1ccccc1)S(=O)(=O)c1ccc(Br)cc1	1.3	0.4	3.9	13.5	-11.9
O=C(Cc1cccs1)N1CCN=C1SCc1ccccc1Cl	8.1	4.7	4.8	-23.8	-2.6
Cc1ccc(-c2nc(NC(=O)CSc3nc(C)nc4sc5c(c34)CCCC5)ns2)cc1	0.0	-6.7	/	-3.0	-4.1
Cc1ccc(C(=O)O)cc1NC(=S)NCCc1ccccc1	-0.7	2.3	2.9	8.1	7.0
CN(CC1CCOCC1)C(=O)c1ccc2nc(Cc3cccc(Cl)c3)oc2c1	2.7	6.7	13.2	1.5	6.5
O=C(Cn1ccc2ccccc2c1=O)N1CCN(Cc2ccc3c(c2)OCO3)CC1	-0.8	3.9	13.3	-57.2*	-4.3
Cn1c(=O)n(C)c2cc([N+](=O)[O-])c(N3CCN(C(=O)c4ccc(Cl)cc4)CC3)cc21	1.8	-20.4	-16.8	-56.9*	-1.2
CCC(CN(C)C)Oc1cc(NCc2ccccc2)c2ncn(C(C)C)c2c1 (stereo unspecified)	/	-18.5	-55.0*	/	/
COc1ccc(C(=O)N2CCN(CCc3ccccn3)CC2)cc1	49.9*!	-14.1	-9.6	-45.9*!	5.7
CC(c1ccccc1)N1C(=O)c2ccccc2C1(O)Cc1ccccc1 (stereo unspecified)	2.2	-9.7	-20.1	-74.3*	-1.4
CN(C(=O)c1ccc2c(c1)N(Cc1cccc(Cl)c1)C(=O)c1ccccc1S2(=O)=O)C1CCCCC1	2.0	-9.8	/	-1.7	1.5
NC(=O)CSc1nnc2sc3ccccc3n12	0.8	6.5	22.0	-15.1	32.3*
CCc1ccc(NC(=O)C2CCN(c3nnc(-n4c(C)ccc4C)s3)CC2)cc1	-1.4	-9.6	/	-6.2	-2.6
CC1(c2ccc(OC(F)F)cc2)NC(=O)N(CC(=O)Nc2cccnc2Cl)C1=O (stereo unspecified)	73.1*	-7.6	-20.6	-62.0*	5.3
COc1ccc(C2C(=O)N(C3CCCCCC3)CC(=O)N2Cc2ccc(C)cc2)cc1 (stereo unspecified)	-1.8	-19.7	/	-25.5	-2.2
CCOc1ccc(-c2nc3c(C#N)c[nH]n3c2NC2CCCC2)cc1	0.3	1.3	/	24.7	2.8
Cc1ccc(N=Cc2nc(-c3ccc(C)cc3)oc2O)cc1	2.9	2.3	9.3	-2.9	0.5
Nc1nc(N2CCN(Cc3ccccc3)CC2)n[nH]1	2.6	51.2*	20.5	-0.5	1.6
O=[N+]([O-])c1cccc(/C=N/N2CCN(Cc3ccccc3)CC2)c1	-0.5	-13.7	4.3	-29.7	-4.1
Cn1c(-c2c(N)n(C3CCCC3)c3nc4ccccc4nc23)nc2ccccc21	52.8*	2.0	78.0	-16.5	-4.7
O=S(=O)(Nc1cccc(CCc2ccccn2)c1)c1cc(Cl)ccc1Cl	4.3	-3.5	19.0	0.4	-5.2
O=S1(=O)CC(N2CCC(Cc3ccccc3)CC2)CN1C1CCCCC1 (stereo unspecified)	/	-9.3	-78.0*	/	/

Screens: PubChem BioAssay, National Center for Advancing Translational Sciences (NCATS)
